Measurements from PubChem BioAssay.

test: Plasmodium falciparum growth inhibition, primary screen, strain 3D7, DAPI fluorescence, 100 nL (AID 1184);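 note: parasites grown inside human red blood cells in medium with human serum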; details: P. falciparum 3D7 growth, 3 d, higher = more signal

Structure (SMILES) | z-score
CCCCC#C[C@@H]1C=C[C@H](Oc2cc(OC)c(OC)c(OC)c2)[C@@H](COC(=O)OCC)O1 | 0.421
C=COC[C@@H]1CN2[C@@H](CC[C@@H](C)[C@@H]2c2ccc(Br)cc2)C(=O)O1 | -0.977
CCN1C(=O)[C@H]2[C@H]3[C@H](O)[C@H](O)CC(=NOCC(C)C)[C@@H]3CC[C@H]2C1=O | -0.108
COC(=O)CC=C[C@@H](C)[C@@H](C=NOCC[C@@H]1C=C[C@H](OC(C)=O)[C@@H](COC(C)=O)O1)OC | 1.13
Cc1ccc(S(=O)(=O)NC(CCc2ccccc2)CC(=O)C(C)(C)C)cc1 (centres undefined) | -0.268
CC(CCN1CCc2nc(-c3ccccc3)c(-c3ccccc3)cc2C1)=NOC[C@@H](O)COCc1ccco1 | 0.329
O=C1[C@H]2[C@H]3[C@H](O)[C@H](O)CC(=NOC[C@@H](O)COCc4ccco4)[C@@H]3CC[C@H]2C(=O)N1C[C@@H]1CCCO1 | 0.965
COc1ccc(O[C@H]2C=C[C@@H](c3ccccc3)O[C@@H]2CON=CC[C@@H]2C=C[C@H](OC(C)=O)[C@@H](COC(C)=O)O2)cc1 | -0.483
CCOC(=O)[C@H](Cc1ccccc1)NC(=O)CCC1CC(OC(=O)NCCc2ccc(F)cc2)CC2(CCCC(COC(=O)NCCc3ccc(Cl)cc3)O2)O1 (some centres undefined) | -1.84
CCN1C(=O)[C@H]2[C@H]3[C@H](O)[C@H](O)CC(=NO[C@@H](C)c4cn([C@H](CO)Cc5ccccc5)nn4)[C@@H]3CC[C@H]2C1=O | 0.032
COc1ccc(COC(=O)NN=C2C[C@@H](O)[C@@H](O)[C@@H]3[C@@H]4C(=O)N(C5CCCCC5)C(=O)[C@@H]4CC[C@H]23)cc1 | -0.336
O=C1C=C[C@@H](O)[C@@H]2[C@@H]3C(=O)N(C[C@@H]4CCCO4)C(=O)[C@@H]3CC[C@@H]12 | 0.0136
CCOC(=O)[C@H](CC(C)C)NC(=O)CCC1CC(OC(=O)NCc2ccc3c(c2)OCO3)CC2(CCCC(COC(=O)NCc3cccc(C(F)(F)F)c3)O2)O1 (some centres undefined) | -2.06
CCOC(=O)[C@H](Cc1ccccc1)NC(=O)CCC1CC(OC(=O)NCc2cccc3ccccc23)CC2(CCCC(COC(=O)NCc3ccccc3)O2)O1 (some centres undefined) | -1.41
CCOC(=O)NN=C1C[C@@H](O)[C@@H](O)[C@@H]2[C@@H]3C(=O)N(C(C)(C)C)C(=O)[C@@H]3CC[C@H]12 | 0.202
CCOC(=O)[C@H](Cc1ccccc1)NC(=O)CCC1CC(OC(=O)NCCc2ccc(F)cc2)CC2(CCCC(COC(=O)NCCOC)O2)O1 (some centres undefined) | -0.218
C#CCCCON=C1C[C@@H](O)[C@@H](O)[C@@H]2[C@@H]3C(=O)N(c4cccc(Oc5ccccc5)c4)C(=O)[C@@H]3CC[C@H]12 | 0.63
CC(C)=CCCC(C)=CCON=C1C[C@@H](O)[C@@H](O)[C@@H]2[C@@H]3C(=O)N(C4CCCCC4)C(=O)[C@@H]3CC[C@@H]12 | 0.242
COC(=O)[C@@H]1CC[C@H](C)[C@@H](c2ccc(C)cc2)N1C(=O)c1ccc(C=NO[C@H](C)c2cn([C@@H]3COC[C@H]3O)nn2)cc1 | -0.214
COC(=O)[C@H](C)NC(=O)CCC1CC(OC(=O)NCCc2ccc(F)cc2)CC2(CCCC(COC(=O)NCCC(C)C)O2)O1 (some centres undefined) | -0.861
CCCNC(=O)OC[C@H]1O[C@H](c2ccccc2)C=C[C@@H]1Oc1ccc(OC)cc1 | 0.284
COCOc1ccc(Br)cc1C(=O)[C@@H]1O[C@H]1c1cccc(OC)c1 | 0.194
COc1ccc(O[C@@H]2[C@H](O)CO[C@H]2C=Cc2ccccc2)cc1 | 0.465
CC(=O)OC[C@H]1O[C@H](CC=NO[C@H](C)c2cn([C@H](CO)Cc3ccccc3)nn2)C=C[C@@H]1OC(C)=O | 0.242
CCOC(=O)[C@H](CC(C)C)NC(=O)CCC1CC(OC(=O)NCc2cccc3ccccc23)CC2(CCCC(COC(=O)NCCOc3ccccc3)O2)O1 (some centres undefined) | -1.81
C#CCCCON=C1C[C@@H](O)[C@@H](O)[C@@H]2[C@@H]3C(=O)N(c4ccc(F)cc4F)C(=O)[C@@H]3CC[C@H]12 | -0.0103
CCO[C@H](c1cc(OC)cc([N+](=O)[O-])c1OC)[C@H](C)C=CCC(=O)OC | -0.0866
C[C@@H]1CC[C@H]2C(=O)O[C@@H](COc3ccc(C(C)(C)C)cc3)CN2[C@@H]1c1ccc(Br)cc1 | 0.093
C=CC[C@@H]1C=C[C@H](ON=C2[C@H]3CCn4c(=O)n(-c5ccccc5)c(=O)n4[C@H]3[C@H](O)[C@@H]3O[C@H]23)[C@@H](CO)O1 | -0.605
